Test results as given in PubChem BioAssay (EPA / NIEHS).
Active and inactive are the calls of the source. How the source made its calls: active means hit-call score of the fitted dose curve at least 0.9, where 1 is the maximum; inactive means score below 0.9.

Each compound was assayed on growth arrest and DNA damage 45 (GADD45G), GADD45G (gene 10912) (assay: LTEA_HepaRG_GADD45G: Life Technologies and Expression Analysis (LTEA) Assay for growth arrest and DNA damage 45 (GADD45G) using HepaRG (AID 2283499)). Conditions: mRNA level, 48 h; actives raise or lower the signal.
Experimental: LTEA_HepaRG is a cell based, multiplexed-readout assay that uses HepaRG, a human liver cell line, with measurements taken at 48 hours after chemical dosing on a 96-well plate.LTEA_HepaRG_GADD45G is one of 102 assay component(s) measured in the LTEA HepaRG cell culture assay. It is a marker of Cell proliferation, survival, death.Data from the assay component LTEA_HepaRG_GADD45G was analyzed into 1 endpoint. This assay endpoint, LTEA_HepaRG_GADD45G, was analyzed with bidirectional fitting relative to DMSO as the negative control and baseline of activity. Using a type of inducible reporter, measures of mRNA induction for gain or loss-of-signal activity can be used to understand regulation of transcription factor activity. To generalize the intended target to other relatable targets, this assay endpoint is annotated to the mutagenicity response intended target family, where the subfamily is Cell proliferation, survival, death.
A total of 1060 chemcials from the ToxCast library were tested in eight-point concentration-response experiments. Cell culture and cytotoxicity assays were conducted at Thermo Fisher Scientific's Custom Services facility (Madison, WI). A single lot of human HepaRG cells (Thermo Fisher Scientific, Frederick, MD) was used for the cell culture experiments. 96-well format collagen type I coated plates of human HepaRG cells were prepared using established methods. Briefly, cryopreserved HepaRG cells were thawed, plated at a density of approximately 100,000 cells/well in HepaRG Thaw, Plate, and General Purpose media (HPRG770, Thermo Fisher Scientific), and incubated for 48 hours. 0.5% DMSO was selected as vehicle control to balance the requisite need of DMSO in HepaRG cultures to maintain differentiation (for example, baseline metabolism, proportions of hepatocytes vs. cholangiocytes), while enabling further hepatic receptor pathway activation (for example, PXR and CAR) in response to chemical exposure. 48 hours after plating, the culture medium was replaced with HepaRG Serum-Free Incudtion Media. Cells were exposed to each test chemical in duplicate and maintained in CO2 incubators for another 48 hours. Chemical plates were thawed to room temperature and 200x concentrations of treatment groups were prepared. 8-point conentration-reponse curves were made with the highest exposure at 100 uM, followed by half-log dilutions, all in 0.5% DMSO. Each test plate contained variouse controls, induction positive controls (1mM phenobarbital), cytotoxicity positive controls ([…] aflatoxin B1), vehicle controls (0.5% DMSO), and total lysis controls (0.5% DMSO). Cell morphology images were taken using an Essen IncuCyte FLR automated microscope, with six 96-well plates imaged in about 24 minutes. Images were captured and exported and JPEG files. Spent culture media was transfered to black-well plates for the LDH assay, and remaining media was sorted at -80 C for later use. Cells were treated with RLT buffer and frozen until shipped for gene expression analysis. Total RNA was isolated from the cell suspension in 75 uL of Buffer RLT (Qiagen, Germantown, MD 20874) by Quintiles/Expression Analysis (Durham, NC) using a custom isolation procedure. Total RNA from each plate well was transferred to a preamplification plate. Fluidigm's 96.96 Dynamic ArrayTM (Fluidigm, Amsterdam, the Netherlands) technology was used for gene expression analyses by quantitative reverse transcription polymerase chain reaction (qRT-PCR, performed by Quintiles/Expression Analysis, Durham, NC)89. Standard TaqManTM Assays (Applied Biosystems/ThermoFisher Scientific, Foster City, CA) were used to assess the expression of 93 genes selected based on their selectivity and sensitivity to important hepatic receptors known to be modulated by environmental chemicals; importance in human hepatocyte functionality; and hepatotoxicity. […]
For `CN(C)c1nc(=O)n(C2CCCCC2)c(=O)n1C`, the outcome was “inactive”. With `Cc1ccccc1[N+](=O)[O-]` the outcome was “inactive”. In the case of `CCOCCOC(C)=O`, the outcome was “inactive”. For `O=NN(c1ccccc1)c1ccccc1`, the outcome was “inactive”. `Cc1ccccc1O` was tested, and the outcome was “inactive”. For `CCCN(CCC)N=O`, the outcome was “inactive”. `CC(C)(O)C(=O)Nc1ccc([N+](=O)[O-])c(C(F)(F)F)c1` was tested, and the outcome was “inactive”. `C[C@]12CCC(=O)C=C1CC[C@@H]1[C@@H]2CC[C@@]2(C)[C@H]1CC[C@]2(C)O` was tested, and the outcome was “inactive”. In the case of `CN(C)CCO`, the outcome was “inactive”. With `CC1=C2C[C@H]3[C@@H](CC=C4C[C@@H](O)CC[C@@]43C)[C@@H]2CC[C@]12O[C@@H]1C[C@H](C)CN[C@H]1[C@H]2C` the outcome was “inactive”. For `Nn1cnnc1`, the outcome was “inactive”. For `O=S(=O)(O)C(F)(F)C(F)(F)C(F)(F)C(F)(F)F`, the outcome was “inactive”. In the case of `Nc1ccc(-c2ccc(N)cc2)cc1`, the outcome was “inactive”. `Cc1cccc([N+](=O)[O-])c1` was tested, and the outcome was “inactive”. For `COS(=O)(=O)OC`, the outcome was “inactive”. For `O=C(N[C@H]1CN2CCC1CC2)c1cc2ccoc2cn1`, the outcome was “inactive”. For `NS(=O)(=O)C(F)(F)C(F)(F)C(F)(F)C(F)(F)C(F)(F)C(F)(F)C(F)(F)C(F)(F)F`, the AC50 was 50 µM (active). `Cc1cc(-c2ccc(N)c(C)c2)ccc1N` was tested, and the AC50 was 26 µM (active). With `CC(C)C(=O)OCC(C)(C)C(OC(=O)C(C)C)C(C)C` (stereo not given) the outcome was “inactive”. For `CCC(C)(c1ccc(O)cc1)c1ccc(O)cc1`, the outcome was “inactive”. With `Clc1ccc(C(c2ccccc2Cl)C(Cl)(Cl)Cl)cc1` (stereo not given) the AC50 was 90 µM (active). `c1ccc(-c2ccccc2)cc1` was tested, and the outcome was “inactive”. With `Cc1ccccc1CO[C@@H]1C[C@@]2(C(C)C)CC[C@]1(C)O2` the outcome was “inactive”. `CCCCCCCCCc1ccc(O)cc1` was tested, and the outcome was “inactive”. `c1cc2ccc3cccc4ccc(c1)c2c34` was tested, and the outcome was “inactive”. For `CCOP(=S)(OCC)SCSC(C)(C)C`, the outcome was “inactive”. `N#Cc1ccc(N(CC(N)=O)CC(F)(F)F)cc1C(F)(F)F` was tested, and the outcome was “inactive”. In the case of `Clc1ccc(Cl)cc1`, the outcome was “inactive”. In the case of `O=C(O)C(F)(F)C(F)(F)C(F)(F)C(F)(F)C(F)(F)F`, the outcome was “inactive”. For `Clc1ccc(C(Cl)(Cl)Cl)cc1`, the outcome was “inactive”. With `CC#Cc1cc(C)nc(Nc2ccccc2)n1` the outcome was “inactive”. In the case of `Oc1c(Cl)c(Cl)c(Cl)c(Cl)c1Cl`, the AC50 was 12.6 µM (active). With `Cc1ccc(O)c(C)c1` the outcome was “inactive”. With `C=CC(N)=O` the outcome was “inactive”. `ClC(Cl)=C(c1ccc(Cl)cc1)c1ccc(Cl)cc1` was tested, and the outcome was “inactive”. `ClC1=C(Cl)[C@]2(Cl)[C@@H]3[C@@H]4C[C@@H]([C@H]5O[C@@H]45)[C@@H]3[C@@]1(Cl)C2(Cl)Cl` was tested, and the outcome was “inactive”. For `Cc1cc(O)ccc1Cl`, the outcome was “inactive”. For `Oc1ccc(C(c2ccc(O)cc2)(C(F)(F)F)C(F)(F)F)cc1`, the outcome was “inactive”. For `CCCCCCCCOC(=O)c1ccccc1C(=O)OCCCCCCCC`, the outcome was “inactive”. In the case of `CCCCCCOC(=O)c1ccccc1C(=O)OCCCCCC`, the outcome was “inactive”.
